From PubChem BioAssay AID1159580 (chemical genetic matrix, 2015)
The campaign covered roughly 5,500 compounds. About 2,000 (36%) were called active. Not shown: some 18% with an inconclusive outcome. No stated cut-off is given here; in the data, active means normalized growth mostly below about 0.91 (no sharp cut-off); inconclusive means no clear call, values can overlap the other calls; inactive means mostly above about 0.92. Some of the results follow.

Assay: chemical genetic growth profiling, strain panel (AID 1159580);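 further: tested at 20 µM; growth read once vehicle control cultures reached saturation at 30 °C; 1 = growth at the plate median or of vehicle wells; lower values mean less growth of the strain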
Conditions: growth OD

Measured: normalized growth

COC(=O)c1cc(OC)c(=O)c2c(OC)c(OC)ccc2c1
inactive: S. cerevisiae deletion strains, locus YBR021W, strain FUR4, active compounds read low 1.02 | S. cerevisiae deletion strains, locus YBR229C, strain ROT2, active compounds read low 1.01 | S. cerevisiae deletion strains, locus YCL029C, strain bik1, active compounds read low 0.969 | S. cerevisiae deletion strains, locus YDL035C, strain GPR1, active compounds read low 1.03 | S. cerevisiae deletion strains, locus YDL074C, strain BRE1, active compounds read low 1.08 | S. cerevisiae deletion strains, locus YDL101C, strain DUN1, active compounds read low 1.01 | S. cerevisiae deletion strains, locus YDL134C, strain PPH21, active compounds read low 1.04 | S. cerevisiae deletion strains, locus YDL185W, strain tfp1, active compounds read low 0.998 | S. cerevisiae deletion strains, locus YDL192W, strain arf1, active compounds read low 0.971 | S. cerevisiae deletion strains, locus YDR101C, strain arx1, active compounds read low 0.975 | S. cerevisiae deletion strains, locus YDR162C, strain NBP2, active compounds read low 1.01 | S. cerevisiae deletion strains, locus YDR318W, strain mcm21, active compounds read low 0.969 | S. cerevisiae deletion strains, locus YDR388W, active compounds read low 0.986 | S. cerevisiae deletion strains, locus YDR502C, strain sam2, active compounds read low 0.99 | S. cerevisiae deletion strains, locus YER110C, active compounds read low 1.01 | S. cerevisiae deletion strains, locus YER155C, strain BEM2, active compounds read low 1.01 | S. cerevisiae deletion strains, locus YER167W, strain BCK2, active compounds read low 1 | S. cerevisiae deletion strains, locus YGL078C, strain dbp3, active compounds read low 0.995 | S. cerevisiae deletion strains, locus YGL086W, strain mad1, active compounds read low 0.984 | S. cerevisiae deletion strains, locus YGL248W, strain PDE1, active compounds read low 1.02 | S. cerevisiae deletion strains, locus YGR078C, strain PAC10, active compounds read low 1.01 | S. cerevisiae deletion strains, locus YGR135W, strain pre9, active compounds read low 0.985 | S. cerevisiae deletion strains, locus YGR229C, strain SMI1, active compounds read low 1.06 | S. cerevisiae deletion strains, locus YHR079C, strain IRE1 (second series), active compounds read low 1 | S. cerevisiae deletion strains, locus YHR094C, strain hxt1, active compounds read low 0.972 | S. cerevisiae deletion strains, locus YHR129C, strain ARP1, active compounds read low 1.02 | S. cerevisiae deletion strains, locus YHR200W, strain rpn10, active compounds read low 0.985 | S. cerevisiae deletion strains, locus YIL066C, strain RNR3, active compounds read low 1.02 | S. cerevisiae deletion strains, locus YIL073C, strain SPO22, active compounds read low 0.951 | S. cerevisiae deletion strains, locus YIL125W, strain kgd1, active compounds read low 0.978 | S. cerevisiae deletion strains, locus YIR030C, strain dcg1, active compounds read low 0.986 | S. cerevisiae deletion strains, locus YJL095W, strain BCK1, active compounds read low 1.04 | S. cerevisiae deletion strains, locus YJL134W, strain LCB3, active compounds read low 1 | S. cerevisiae deletion strains, locus YJL168C, strain set2, active compounds read low 0.972 | S. cerevisiae deletion strains, locus YJL187C, strain SWE1 (second series), active compounds read low 1.02 | S. cerevisiae deletion strains, locus YKL009W, strain mrt4, active compounds read low 0.977 | S. cerevisiae deletion strains, locus YKL068W, active compounds read low 0.999 | S. cerevisiae deletion strains, locus YKL085W, strain MDH1 (second series), active compounds read low 0.971 | S. cerevisiae deletion strains, locus YKL085W, strain MDH1, active compounds read low 0.971 | S. cerevisiae deletion strains, locus YKR001C, strain vps1, active compounds read low 0.966 | S. cerevisiae deletion strains, locus YLR039C, strain RIC1, active compounds read low 1.03 | S. cerevisiae deletion strains, locus YLR058C, strain SHM2, active compounds read low 1.03 | S. cerevisiae deletion strains, locus YLR102C, strain apc9, active compounds read low 0.959 | S. cerevisiae deletion strains, locus YLR268W, strain sec22, active compounds read low 0.981 | S. cerevisiae deletion strains, locus YLR330W, strain CHS5, active compounds read low 1.02 | S. cerevisiae deletion strains, locus YLR371W, strain rom2, active compounds read low 0.977 | S. cerevisiae deletion strains, locus YLR418C, strain cdc73, active compounds read low 1.07 | S. cerevisiae deletion strains, locus YML016C, strain PPZ1, active compounds read low 1 | S. cerevisiae deletion strains, locus YML032C, strain rad52, active compounds read low 0.996 | S. cerevisiae deletion strains, locus YML124C, strain tub3, active compounds read low 0.967 | S. cerevisiae deletion strains, locus YMR078C, strain ctf18, active compounds read low 0.976 | S. cerevisiae deletion strains, locus YMR223W, strain ubp8, active compounds read low 1 | S. cerevisiae deletion strains, locus YMR307W, strain GAS1, active compounds read low 1.01 | S. cerevisiae deletion strains, locus YNL067W, strain RPL9B, active compounds read low 0.998 | S. cerevisiae deletion strains, locus YNL233W, strain BNI4, active compounds read low 1.03 | S. cerevisiae deletion strains, locus YNL250W, strain rad50, active compounds read low 1.05 | S. cerevisiae deletion strains, locus YNL271C, strain bni1, active compounds read low 0.981 | S. cerevisiae deletion strains, locus YNL298W, strain CLA4, active compounds read low 0.984 | S. cerevisiae deletion strains, locus YNL307C, strain MCK1, active compounds read low 0.952 | S. cerevisiae deletion strains, locus YNL322C, strain KRE1, active compounds read low 1 | S. cerevisiae deletion strains, locus YNR052C, strain pop2, active compounds read low 0.981 | S. cerevisiae deletion strains, locus YOL006C, strain TOP1, active compounds read low 1.21 | S. cerevisiae deletion strains, locus YOL012C, strain htz1 0.895 | S. cerevisiae deletion strains, locus YOL147C, strain pex11, active compounds read low 0.993 | S. cerevisiae deletion strains, locus YOR061W, strain CKA2, active compounds read low 1 | S. cerevisiae deletion strains, locus YOR069W, strain VPS5, active compounds read low 1 | S. cerevisiae deletion strains, locus YOR136W, strain idh2, active compounds read low 0.977 | S. cerevisiae deletion strains, locus YOR144C, strain elg1, active compounds read low 0.987 | S. cerevisiae deletion strains, locus YOR184W, strain ser1, active compounds read low 0.935 | S. cerevisiae deletion strains, locus YOR316C, strain cot1, active compounds read low 0.985 | S. cerevisiae deletion strains, locus YPL241C, strain CIN2, active compounds read low 1 | S. cerevisiae deletion strains, locus YPR119W, strain clb2, active compounds read low 0.969 | S. cerevisiae deletion strains, locus YPR141C, strain kar3, active compounds read low 0.982 | S. cerevisiae deletion strains, locus YPR163C, strain tif3, active compounds read low 0.977 | S. cerevisiae deletion strains, locus YPR167C, strain met16, active compounds read low 0.967 | S. cerevisiae deletion strains, strain wtn01, active compounds read low 0.994 | S. cerevisiae strains, strain wild type, active compounds read low 1.02
